# “And” between values parts separate entries of the source, which are not always exact repeats. Equal entries are not always repeated. ± gives the standard deviation of the averaged measurements. In all, about 1,700 compounds were measured (“fraction of GFP-LC3-positive cells (≥5 vesicles/cell)”: median about 0.058, highest 2% from about 0.59 on). The entries come from a sample that favours the highest values as a whole.
# System: CbCln3 +/+ GFP-LC3 cerebellar neuronal cells
# Experiment: fraction of GFP-LC3-positive cells (≥5 vesicles/cell); higher = more autophagosome accumulation
# Outline: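 In 384-well plates at 2 × 10^3 cells per well, GFP-LC3-expressing wild-type or mutant CbCln3 cerebellar cells took ~50 nL of compound in DMSO by pin transfer, in duplicate, for 24 h at 33 °C. Staining with Hoechst 33342 and LysoTracker Red over the final 30 min preceded fixation in 3.2% PFA and imaging of three fields per well at 10×. CellProfiler then counted GFP-LC3 vesicles in each cell, and out-of-focus images were dropped before the fraction of cells with 5 or more vesicles was averaged over duplicates.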
row,Compound,fraction of GFP-LC3-positive cells
1,COc1ccc2c(c1)c(CC(=O)N1CCOCC1)c(C)n2C(=O)c1ccc(Cl)cc1,0.0513 ± 0.01
2,CCCCCCCCCCCCCCCCC(=O)O [Heptadecanoic acid],0.0793
3,C[N+](C)(C)CCOC(N)=O.[Cl-] [Carbachol],0.0698
4,Cn1cc(C2=C(c3cn(CCCSC(=N)N)c4ccccc34)C(=O)NC2=O)c2ccccc21,0.845 ± 0.071
5,CN(C)CCCn1cc(C2=C(c3c[nH]c4ccccc34)C(=O)NC2=O)c2ccccc21,0.0883 and 0.0921
6,COc1ccc(CCN(C)CCCC(C#N)(c2ccc(OC)c(OC)c2)C(C)C)cc1OC.Cl (stereo unspecified) [Verapamyl hydrochloride],0.0534
7,COC(=O)[C@H]1[C@H]2C[C@H]3c4[nH]c5ccccc5c4CCN3C[C@@H]2CC[C@@H]1O.Cl [Corynanthine hydrochloride],0.0351
8,NC(=O)c1ncn([C@@H]2O[C@H](CO)[C@@H](O)[C@H]2O)n1 [Ribavirin],0.033
9,Nc1nc(S)c2ncn([C@@H]3O[C@H](CO)[C@@H](O)[C@H]3O)c2n1 [Thioguanosine],0.131
10,Nc1ncn(C2O[C@H](CO)[C@@H](O)[C@H]2O)c(=O)n1 (stereo partly specified) [Azacytidine-5],0.745
11,C[C@]12CCC(=O)C=C1CC[C@@H]1[C@@H]2[C@@H](O)C[C@@]2(C)[C@H]1CC[C@]2(O)C(=O)CO [Hydrocortisone base],0.049
12,C[C@@H](N)[C@H]1CC[C@H](C(=O)Nc2ccncc2)CC1,0.074
13,CNCCC=C1c2ccccc2CCc2ccccc21.Cl [Nortriptyline hydrochloride],0.0533
14,Cc1nccn1CC1CCc2c(c3ccccc3n2C)C1=O.Cl (stereo unspecified) [Ondansetron Hydrochloride],0.03
15,CCCCCCCCCCCCCCCCCCCCCCC(=O)O [Tricosanoic acid],0.0481
16,Cc1cc(CC(=O)[O-])n(C)c1C(=O)c1ccc(Cl)cc1.[Na+] [Zomepirac sodium salt],0.0585
17,CC(COc1ccccc1)N(CCCl)Cc1ccccc1.Cl (stereo unspecified) [Phenoxybenzamine hydrochloride],0.139
18,Cc1cc(C(C)(C)C)cc(C)c1CC1=NCCN1.Cl [Xylometazoline hydrochloride],0.0933
19,Cc1ccc(Cl)c(Nc2ccccc2C(=O)[O-])c1Cl.O.[Na+] [Meclofenamic acid sodium salt monohydrate],0.0498
20,CCCC[C@@H](C)/C=C(C)/C=C(\C)C(=O)NC1=C[C@@](O)(/C=C/C=C/C=C/C(=O)NC2=C(O)CCC2=O)[C@@H]2O[C@@H]2C1=O [manumycin A],0.695
21,COc1ccccc1OCC(O)COC(N)=O (stereo unspecified) [Methocarbamol],0.0551
22,COc1cc(C(=O)OCCCN2CCCN(CCCOC(=O)c3cc(OC)c(OC)c(OC)c3)CC2)cc(OC)c1OC.Cl.Cl [Dilazep dihydrochloride],0.0467
23,COc1cc(/C=C/C(=O)N2CCC=CC2=O)cc(OC)c1OC [Piperlongumine],0.781
24,COC(=O)[C@H]1[C@H]2C[C@@H]3c4[nH]c5cc(OC)ccc5c4CCN3C[C@H]2C[C@@H](OC(=O)/C=C/c2cc(OC)c(OC)c(OC)c2)[C@@H]1OC [Rescinnamin],0.134
25,COc1ccc2c(c1OC)C(=O)O[C@@H]2[C@H]1c2c(cc3c(c2OC)OCO3)CCN1C [Noscapine],0.0895
26,COC(=O)/C=C/c1cc(O)ccc1O,0.852

row,Compound,fraction of GFP-LC3-positive cells
1,Oc1cc(O)cc(/C=C/c2ccc(O)c(O)c2)c1,0.173
2,Oc1cc(O)cc(/C=C/c2ccc(O)c(O)c2)c1 [Piceatannol],0.357
3,COc1ccc(C(=O)c2ccccc2)c(O)c1 [Oxybenzone],0.0797
4,CCCCCCCC/C=C\CCCCCCCCOC[C@H](COP(=O)([O-])OCC[N+](C)(C)C)OC(C)=O,0.0408 ± 0.0017
5,C[n+]1cccc(C(=O)[O-])c1 [Trigonelline],0.042
6,Cn1cnc2c(NCc3ccccc3)nc(NCCO)nc21,0.0719
7,Cn1cnc2c(NCc3ccccc3)nc(NCCO)nc21 [olomoucine],0.058
8,O.O.O=c1c(O)c(-c2ccc(O)c(O)c2)oc2cc(O)cc(O)c12 [Quercetine dihydrate],0.0843
9,CCCC[C@@H](C=O)NC(=O)[C@H](CC(C)C)NC(=O)[C@H](CC(C)C)NC(C)=O,0.926
10,CC(=O)N[C@@H](CC(C)C)C(=O)N[C@@H](CC(C)C)C(=O)N[C@H](C=O)CCCNC(=N)N [Leupeptin],0.0499
11,CSCC[C@@H](C=O)NC(=O)[C@H](CC(C)C)NC(=O)[C@H](CC(C)C)NC(C)=O,0.0674
12,Nc1ccn([C@H]2CC[C@@H](CO)O2)c(=O)n1 [Zalcitabine],0.11
13,"O=C1C=CC(=O)c2c1ccc1c2ccc2ccccc21 [Chrysene-1,4-quinone]",0.597
14,O=C1CCc2c(ccc3ccccc23)O1 [Splitomycin],0.0416
15,CCCCCCCCCCC(=O)O [Undecanoic acid],0.0729
16,CC(=O)Oc1cc(C(C)C)c(OCCN(C)C)cc1C.Cl [Moxisylyte hydrochoride],0.0756
17,CS(=O)(=O)c1ccc([C@@H](O)[C@@H](CO)NC(=O)C(Cl)Cl)cc1 [Thiamphenicol],0.0366
18,COc1ccc(CC(N)C(=O)N[C@H]2[C@@H](O)[C@H](n3cnc4c(N(C)C)ncnc43)O[C@@H]2CO)cc1 (stereo partly specified) [puromycin],0.276
19,N=C(N)N1CCc2ccccc2C1.N=C(N)N1CCc2ccccc2C1.O=S(=O)(O)O [Debrisoquin sulfate],0.0501
20,C/C=C(/C(=C/C)c1ccc(O)cc1)c1ccc(O)cc1 [Dienestrol],0.14
21,"CCCCC/C=C/C/C=C/CCCCCCCCCCC(=O)O [12(Z), 15(Z)-Heneicosadienoic acid]",0.0338
22,NC(CO)(CO)CO.O=C(c1ccccc1)c1ccc2n1CCC2C(=O)O (stereo unspecified) [Ketorolac tromethamine],0.0452
23,CC(C)(C)NCC(O)COc1cccc2c1CC(O)C(O)C2 (stereo unspecified) [Nadolol],0.0452
24,O=C(O)c1ccccc1Nc1ccccc1,0.0543
25,N#CC(=C(/N)Sc1ccccc1N)/C(C#N)=C(\N)Sc1ccccc1N,0.0648 and 0.109

# Source: the supplement of paper PMC6953052
